# Measured values published in the supplement of paper PMC6555819.
# Legend:
# Assay in all cases: PBM binding z-score (relative to random genomic background probes); higher = stronger binding; sequences stand for … in GC…GCGATTGACAGCGTAGAATGAAGG
# [1] = tested on: RARb homodimer (NR concentration 270 nM)
# In short: (§1)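 Probes were double-stranded and carried 34-nt variable regions with direct-repeat seeds, single-nucleotide variants, half-site ablations and random human genomic background sequences, printed on custom Agilent 4×180K protein-binding microarrays. Arrays were incubated 1 h with ligand-free nuclear receptor dimers in PBS pH 7.4, 2% milk, 0.02% Triton X-100, 1 mM DTT, 0.2 mg/mL BSA and 0.4 mg/ml salmon testes DNA. Antibodies against each partner (one per run) detected binding, and scanned fluorescence was regression-normalized. Binding z-scores use the random background probes as reference.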
# [2] = tested on: RARg:RXRa (NR concentration 270 nM, RXRa partner concentration 90 nM)
# In short: as §1
# [3] = tested on: RARg homodimer (NR concentration 270 nM)
# In short: as §1
# [4] = tested on: RXRa DBDmut IVT, anti-RXR (DBD mutation: RXRa K156A/R161A, NR concentration 90 nM)
# In short: as §1
# [5] = tested on: RXRa homodimer (NR concentration 180 nM)
# In short: as §1
# [6] = tested on: THRa:RXRa (NR concentration 90 nM, RXRa partner concentration 90 nM)
# In short: as §1
# [7] = tested on: THRa homodimer (NR concentration 90 nM)
# In short: as §1
# [8] = tested on: VDR homodimer (NR concentration 270 nM)
# In short: as §1
Sequence,PBM binding z-score [1],PBM binding z-score [2],PBM binding z-score [3],PBM binding z-score [4],PBM binding z-score [5],PBM binding z-score [6],PBM binding z-score [7],PBM binding z-score [8]
CGGACTGGGGCAGAAAGGTTACCATACCATCCGG,2.51,1.79,1.69,-0.693,1.85,1.29,-0.00516,0.148
CAAACTAGGTCACAGCGGTCAAAGTCCGTGCGTA,4.53,5.19,5.77,1.84,3.87,3.66,1.74,2.57
CAAACTAGGTCAAGAGGTCAAAGCCCGCTTCCCG,5.64,8.19,7.34,2.92,7.83,4.46,2.47,3.87
CACACTAGGTCACGAAAGGTCAAAGTCGAATGAC,5.91,7.95,8.87,2.87,8.16,5.26,3.18,3.49
AGTCAAAGTCCACTAGGTAACGTAAGATTCAGCT,0.615,0.39,0.85,0.801,-0.0426,0.284,0.284,-0.159
GCTGCTAGGTGAACTGATGGTCAGCTAAAGCTCG,0.715,0.956,0.47,-0.22,0.333,1.03,-0.574,-0.742
CCTGCTAGGTCATGGTCAGCAAATCTACAGTATG,2.81,4.02,4.6,1.74,2.84,3.09,1.37,0.339
